We go through 59 molecules from article PMC4336329 (PLoS ONE, 2015).

Structures are written as SMILES. About 14,000 (4.5%) of roughly 310,000 compounds showed an effect of 50% or more. Effects have a minus sign here. Only a selection was taken, and strong results are over-represented in it overall.
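Further: peak tail current of the secondary pulse compared with the same well before compound.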

For the assay, the target named is human ether-à-go-go-related gene (hERG) potassium channel (human, UniProt Q12809). Description: primary screen, population patch clamp on CHO cells stably expressing hERG; higher = less effect of the substance.
Sequence of human ether-à-go-go-related gene (hERG) potassium channel (Q12809 whole entry, looked up): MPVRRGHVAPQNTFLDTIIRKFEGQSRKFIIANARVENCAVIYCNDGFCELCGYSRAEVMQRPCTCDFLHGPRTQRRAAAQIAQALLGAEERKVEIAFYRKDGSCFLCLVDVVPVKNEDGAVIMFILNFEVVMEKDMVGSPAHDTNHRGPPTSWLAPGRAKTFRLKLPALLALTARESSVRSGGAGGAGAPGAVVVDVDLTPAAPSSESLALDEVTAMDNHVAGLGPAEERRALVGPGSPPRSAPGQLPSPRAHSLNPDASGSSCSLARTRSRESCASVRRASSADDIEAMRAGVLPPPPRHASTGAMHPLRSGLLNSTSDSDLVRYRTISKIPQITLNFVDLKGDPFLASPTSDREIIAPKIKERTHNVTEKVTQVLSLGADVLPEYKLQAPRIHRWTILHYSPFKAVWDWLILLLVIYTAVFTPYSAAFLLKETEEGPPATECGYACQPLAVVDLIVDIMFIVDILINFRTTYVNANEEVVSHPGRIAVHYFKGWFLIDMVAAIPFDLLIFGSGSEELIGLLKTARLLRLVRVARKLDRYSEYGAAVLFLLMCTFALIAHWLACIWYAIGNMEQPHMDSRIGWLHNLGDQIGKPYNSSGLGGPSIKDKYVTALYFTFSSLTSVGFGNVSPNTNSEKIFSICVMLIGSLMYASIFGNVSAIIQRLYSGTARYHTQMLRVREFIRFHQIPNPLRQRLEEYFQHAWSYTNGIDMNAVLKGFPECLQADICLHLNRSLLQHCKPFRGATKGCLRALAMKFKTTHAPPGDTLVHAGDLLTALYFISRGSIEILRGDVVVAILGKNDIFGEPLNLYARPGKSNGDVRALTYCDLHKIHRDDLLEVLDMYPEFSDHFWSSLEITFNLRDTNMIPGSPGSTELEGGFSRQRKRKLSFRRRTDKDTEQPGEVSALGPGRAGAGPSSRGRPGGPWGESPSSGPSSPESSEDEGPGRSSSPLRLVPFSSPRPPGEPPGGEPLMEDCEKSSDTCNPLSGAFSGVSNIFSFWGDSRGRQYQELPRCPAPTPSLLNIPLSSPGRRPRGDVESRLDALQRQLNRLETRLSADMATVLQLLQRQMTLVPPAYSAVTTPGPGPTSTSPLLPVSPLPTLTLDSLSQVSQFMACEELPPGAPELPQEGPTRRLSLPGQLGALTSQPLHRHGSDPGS
Turning to `COc1cccc(N2CCN(c3ccc(N4C(=O)CCC4=O)cc3[N+](=O)[O-])CC2)c1`, the “hERG current change (%, negative = inhibition) at 10uM” value was found to be 13.7%. `O=C(c1cc(-c2cccc(Cl)c2)nc2ccccc12)N1CCCC1`: the “hERG current change (%, negative = inhibition) at 10uM” value is recorded as -40.2%.

As to `Cc1ccc(C(=O)C[n+]2ccc(Cc3ccccc3)cc2)cc1.[Cl-]`, the “hERG current change (%, negative = inhibition) at 10uM” value is -73.6%. With `COc1ccccc1N1CCN(C(=O)CCCN2C(=O)c3cccc4cccc(c34)C2=O)CC1.Cl`, the “hERG current change (%, negative = inhibition) at 10uM” value is recorded as -70.9%. On to `CCC(C)(C)c1ccc(OCC(=O)N(C)C)c(C(C)(C)CC)c1`, for which the “hERG current change (%, negative = inhibition) at 10uM” value was -4.24%. For `COc1ccccc1NC(=S)N1CCN(Cc2ccc3c(c2)OCO3)CC1`, the “hERG current change (%, negative = inhibition) at 10uM” value was -1.31%. In the case of `O=C(O)C(=O)O.O=[N+]([O-])c1cc2c(cc1CNCCc1ccc3c(c1)OCO3)OCO2`, the “hERG current change (%, negative = inhibition) at 10uM” value was -61.5%.

As to `Cc1cc(=O)oc2cc(OCCCC[n+]3ccccc3)ccc12.[Br-]`, the “hERG current change (%, negative = inhibition) at 10uM” value was 4.72%. In the case of `COc1ccc(OC)c(-c2csc(NC(=O)C3c4ccccc4Oc4ccccc43)n2)c1` it was -5.7%; in that of `CCC(Sc1ccc2nnc(CCNS(=O)(=O)c3ccc(OC)cc3)n2n1)C(=O)OC` (centres unmarked), -10.7%; in that of `Cc1ccc(NCC(=O)N/N=C/c2ccc(OC(=O)c3ccco3)cc2)cc1`, 1.76%. Turning to `CC(C)=CCN1CCN(Cc2cccc3nccnc23)CC1CCO` (centres unmarked), the “hERG current change (%, negative = inhibition) at 10uM” value is listed as -8.42%. `CCc1nc(OCCN(CC)CC)c2oc3ccccc3c2n1.Cl`: the “hERG current change (%, negative = inhibition) at 10uM” value is reported as -58.9%. Consider `COc1cc(-c2nc3ccc4ccccc4c3c3c2CCC3)ccc1O`, for which the “hERG current change (%, negative = inhibition) at 10uM” value was 13.8%.

Take `O=C(NC1CC1)C1CCN(C(=O)c2ccc(Cl)cc2)CC1`: the “hERG current change (%, negative = inhibition) at 10uM” value is recorded as 19.8%. Regarding `CN(C(=O)CSc1nnc(Cc2ccccc2F)n1N)C1CCS(=O)(=O)C1` (centres unmarked), the “hERG current change (%, negative = inhibition) at 10uM” value is listed as 9.76%. As to `Cc1ccc(C(C(=O)NCC2CCCO2)N(Cc2ccccc2)C(=O)c2ccc(-c3ccccc3)[nH]2)o1` (centres unmarked), the “hERG current change (%, negative = inhibition) at 10uM” value is reported as -7.63%. With `OCC(O)C(O)C(O)C(O)C1NCCS1` (centres unmarked), the “hERG current change (%, negative = inhibition) at 10uM” value worked out at 0.867%. `O=C(c1ccccc1)n1ccc2ccccc21`: the “hERG current change (%, negative = inhibition) at 10uM” value was -28%. With `CCOc1ccc(NC(=O)CCC(=O)Nc2cc(OC)c(NC(=O)c3ccco3)cc2OC)cc1`, the “hERG current change (%, negative = inhibition) at 10uM” value was 10.4%. With `O=C(c1ccc(N2CCCS2(=O)=O)cc1)N1CCN(c2ccc(F)cc2)CC1`, the “hERG current change (%, negative = inhibition) at 10uM” value worked out at -28.9%.

For the molecule `Cc1ccc2c(C(=O)CN3CCCC3)c(C)[nH]c2c1`, the “hERG current change (%, negative = inhibition) at 10uM” value is given as -6.89%. In the case of `Cc1cccn2c(=O)c3cc(C(=O)NC4CCCC4)c(=N)n(C4CCCCC4)c3nc12`, the “hERG current change (%, negative = inhibition) at 10uM” value is -80.7%. Consider `CCC(C)(C)NC(=O)C(c1ccc(OC)cc1)N(C(=O)CCC(=O)Nc1cc(C)on1)C(C)(C)C` (centres unmarked), for which the “hERG current change (%, negative = inhibition) at 10uM” value is recorded as -27.1%. For the molecule `Cc1ccc(NC(=O)C2CCCN(C3=NS(=O)(=O)c4ccccc43)C2)c(O)c1` (centres unmarked), the “hERG current change (%, negative = inhibition) at 10uM” value is listed as -33.6%. As for `N#Cc1nc(-c2ccccc2F)oc1NCc1cccc2c1OCO2`, the figure is -24.9%; as for `CCC(C)NC(=O)CSC1=Nc2ccccc2C2=NC(c3ccccc3)C(=O)N12` (centres unmarked), -55.3%; as for `COc1cc(NC(=O)c2ccc3c(SCC(=O)O)c4c(nc3c2)CCCC4)cc(OC)c1OC`, 12.3%. As for `CN(C)CC(O)COC(c1ccccc1)c1ccccc1` (centres unmarked), the figure is -51.6%; as for `CCOc1ccc(NC(=O)CSc2nnc(Cn3c(=O)sc4ccccc43)n2C)cc1`, -4.3%; as for `CCN1C(=O)c2cccc3c(NS(=O)(=O)c4ccc(NC(C)=O)cc4)ccc1c23`, -8.89%. For the molecule `O=C(CSc1ccccc1)Nc1cc(Cl)ccc1Oc1ccccc1`, the “hERG current change (%, negative = inhibition) at 10uM” value is -9.05%. Take `O=C(OCc1cn(-c2ccc(Cl)c(Cl)c2)nn1)c1ccccc1Cl`: the “hERG current change (%, negative = inhibition) at 10uM” value came out at -5.05%. In the case of `Cc1cc(-c2nn(-c3ccccc3F)cc2CN2CCC(C(N)=O)CC2)c(C)s1` it was -28.5%. As for `O=C1CC(=O)C(n2cncn2)C(c2ccc(Cl)cc2Cl)C1` (centres unmarked), the “hERG current change (%, negative = inhibition) at 10uM” value was determined as 7.83%. Regarding `COc1ccccc1CN1CCCC(CNC(=O)c2cccc3ccccc23)C1` (centres unmarked), the “hERG current change (%, negative = inhibition) at 10uM” value was -47.8%. In the case of `CN(C)c1cc[n+](CC(=O)c2ccc(-c3ccccc3)cc2)cc1.[Cl-]` it was -2.97%.

Turning to `NC(=O)CSc1nnc(-c2ccccc2Br)n1-c1cccc(C(F)(F)F)c1`, the “hERG current change (%, negative = inhibition) at 10uM” value is recorded as -11.9%.

Turning to `CC1CCN(C(=O)c2ccc3c(c2)NC(=O)CN3)CC1`, the “hERG current change (%, negative = inhibition) at 10uM” value is on record as 8.49%. In the case of `Cc1ccc(-c2c[n+](Cc3cccc(Cl)c3)c3n2CCC3)cc1.[Br-]` it was -57.7%; in that of `Cc1ccc(-c2nnc(Cc3ccc(Cl)cc3)o2)cc1`, 8.63%. For the molecule `COc1cc(/C=C2/SC(=S)NC2=O)ccc1OS(=O)(=O)c1ccc(C)cc1`, the “hERG current change (%, negative = inhibition) at 10uM” value is reported as 39.8%. `CCCC[C@@H]1CNC(=S)N1CCC12CC3CC(CC(C3)C1)C2`: the “hERG current change (%, negative = inhibition) at 10uM” value is recorded as 18.9%.

Turning to `OCCC1CN(CC2CC2)CCN1Cc1ccc(F)c(F)c1` (centres unmarked), the “hERG current change (%, negative = inhibition) at 10uM” value stood at -25.5%.

Turning to `OCCC1CN(Cc2nc3ccc(F)cc3[nH]2)CCN1C1CCCC1` (centres unmarked), the “hERG current change (%, negative = inhibition) at 10uM” value is -15.9%.

Take `Cc1cc2c(n1-c1ccc(Br)cc1)CC(C)(C)CC2=O`: the “hERG current change (%, negative = inhibition) at 10uM” value is reported as -33.5%. As to `O=C(CN1CCN(CCN2C(=O)c3cccc4cccc(c34)C2=O)CC1)c1ccc(F)cc1`, the “hERG current change (%, negative = inhibition) at 10uM” value was -42.4%.

As for `CCN(CC)CC(O)CN1c2ccccc2Sc2ccccc21` (centres unmarked), the “hERG current change (%, negative = inhibition) at 10uM” value is listed as -25%. As to `CN(c1ccccc1)c1nc(-n2ccnc2)nc(-n2ccnc2)n1`, the “hERG current change (%, negative = inhibition) at 10uM” value is -67.7%. `O=C(O)CC1Sc2ccccc2NC1=O` (centres unmarked): the “hERG current change (%, negative = inhibition) at 10uM” value is -13.4%. Turning to `CC1(C)Cc2c(c(N3CCOCC3)nc3sc(-c4ccc(C(=O)O)o4)c(N)c23)CO1`, the “hERG current change (%, negative = inhibition) at 10uM” value is on record as -15.2%.

Consider `Cn1c(SCC(=O)N2CCCCCC2)nc2c([nH]c3ccccc32)c1=O`, for which the “hERG current change (%, negative = inhibition) at 10uM” value stood at 6.91%. On to `Clc1ccc(Cl)c(OCCN2CCCC2)c1`, for which the “hERG current change (%, negative = inhibition) at 10uM” value is -38.8%. On to `CC(=O)NNc1nc(-c2ccccc2)c2cc(Br)ccc2n1`, for which the “hERG current change (%, negative = inhibition) at 10uM” value is 5.01%. Take `Cc1c(C(=O)NCCSCc2cccc(C(F)(F)F)c2)cnn1-c1ccc(Cl)cc1`: the “hERG current change (%, negative = inhibition) at 10uM” value was -30.6%. `CCOc1ccc(C(=O)C2CCN(C(=O)c3ccc([N+](=O)[O-])cc3)CC2)cc1`: the “hERG current change (%, negative = inhibition) at 10uM” value is -79.9%.

Take `Cc1ccc(CS(=O)Cc2ccc(C(=O)N3CCN(c4ccccc4)CC3)o2)cc1` (centres unmarked): the “hERG current change (%, negative = inhibition) at 10uM” value is -14.8%. As for `CC(C)(Cc1cc(CC(C)(C)C(=O)O)cc(C(C)(C)C)c1)C(=O)O`, the figure is 10.4%; as for `CCN1C(=O)[C@H]2[C@@H](c3ccc(C)cc3)N3C(=O)N(c4ccc(C(F)(F)F)cc4)C(=O)[C@@]3(CC(C)C)[C@H]2C1=O`, 14.6%.
